RGS16-Gao – modulates binding between human RGS16 and Galphao. O15492+P09471. bead-based flow cytometry RGS16-Galphao binding, fluorescence; actives lie on both sides. binding response (% of control), % at 10 µM. 0.38% of 220,000 active. AID 1441;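 further: Galphao activated by GDP with aluminum fluoride before binding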
RGS4-Gao reg – human RGS4-Galphao interaction regulation | P09471 | Multiplexed bead flow cytometry, RGS4-Galphao binding; actives lie on both sides | binding response (% of control), % at 10 µM | 0.33% of 220,000 active; in the data active means binding response below about 49% or above about 150%; inactive means in between;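 further: fluorescent Galphao activated with aluminum fluoride binding bead-coupled RGS4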
Target sequence (P09471 whole entry, looked up): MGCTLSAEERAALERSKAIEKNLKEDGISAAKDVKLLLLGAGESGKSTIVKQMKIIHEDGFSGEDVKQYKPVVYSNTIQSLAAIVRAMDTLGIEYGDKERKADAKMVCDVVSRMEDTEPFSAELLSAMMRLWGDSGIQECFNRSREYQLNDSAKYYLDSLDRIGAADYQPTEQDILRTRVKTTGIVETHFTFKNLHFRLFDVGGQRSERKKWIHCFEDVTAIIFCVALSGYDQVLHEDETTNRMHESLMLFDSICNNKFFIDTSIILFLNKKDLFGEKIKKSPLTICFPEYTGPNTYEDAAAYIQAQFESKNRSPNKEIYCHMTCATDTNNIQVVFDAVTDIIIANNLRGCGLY
Avidin bead fluor – avidin bead compound fluorescence profile; Avidin beads, compound fluorescence 488/530 nm, flow cytometry; active compounds read high; fluorescence (KMESF) at 10 µM; AID 1775; 0.38% of 220,000 active; in the data active means fluorescence above about 47
RGS8-Gao – human RGS8-Galphao interaction regulation; P09471; multiplexed bead flow cytometry, RGS8-Galphao binding; actives lie on both sides; response (percent of control binding), % at 10 µM; 0.34% of 220,000 active; in the data active means response below about 60% or above about 140%; inactive means in between;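 further: Galphao activated as the GDP aluminium fluoride complex binding bead-coupled RGS8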
GSH fluor – compound fluoresces at 488/530 nm on GSH beads. 0.25% of 190,000 active. AID 1776. GSH beads flow cytometry, compound fluorescence 488/530 nm; active compounds read high. fluorescence (KMESF) at 10 µM; in the data active means fluorescence above about 89;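 further: glutathione beads carrying GST-tagged Bcl family fusion proteins plus one bare bead set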
RGS7-Gao reg – regulators of human RGS7-Galphao interaction | P09471 | AID 1439 | Multiplexed bead flow cytometry, RGS7-Galphao binding; actives lie on both sides | binding response (% of control), % at 10 µM | 0.35% of 220,000 active; in the data active means binding response below about 49% or above about 150%; inconclusive means no clear call, values can overlap the other calls; inactive means in between;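 further: fluorescent Galphao held in activated GDP-AlF4 state binding bead-coupled RGS7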
RGS-Gao – RGS4-Galphao interaction regulator (human) | multiplexed bead flow cytometry, RGS–Galpha-o binding | shares compounds with RGS16-Gao | 99% of 1,600 active | RGS4–Galpha-o binding response, % at 10 µM;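 further: fluorescently labeled Galpha-o bound to GDP with aluminium fluoride binding biotinylated RGS beads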
Target sequence (P09471 whole entry, looked up): as above
Target sequence (P49798 whole entry, looked up): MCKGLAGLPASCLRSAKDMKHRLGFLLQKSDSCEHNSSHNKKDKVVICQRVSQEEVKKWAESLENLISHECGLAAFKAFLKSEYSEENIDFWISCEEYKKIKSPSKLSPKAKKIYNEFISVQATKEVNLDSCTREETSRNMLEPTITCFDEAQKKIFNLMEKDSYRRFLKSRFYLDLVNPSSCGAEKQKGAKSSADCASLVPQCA
Biotin-avidin – biotin-avidin bead binding disruption counter-screen; shares compounds with RGS16-Gao; streptavidin beads, fluorescein-biotin binding, flow cytometry; inhibition, % at 10 µM; 1,700 tested, under 10 active; AID 1783;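 active means inhibition above 50%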;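 further: median green fluorescence of gated singlet beads compared with DMSO control wells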
RGS8-Gao confirm – confirmation of regulators of human RGS8-Galphao interaction. shares compounds with RGS16-Gao. bead-based flow cytometry RGS8-Galphao binding, fluorescence; actives lie on both sides. binding response (% of control), % at 10 µM. 3% of 1,700 active; in the data active means binding response below about 72% or above about 130%; inactive means in between;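 further: Galphao activated as GDP AlF4 complex before binding bead RGS8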
RGS7-Gao single – confirmation of regulators of human RGS7-Galphao interaction | shares compounds with RGS16-Gao | bead-based flow cytometry RGS7-Galphao binding; actives lie on both sides | response (percent of control binding), % at 10 µM | 7.8% of 1,700 active | AID 1837; in the data active means response below about 75% or above about 130%; inactive means in between;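 further: fluorescent Galphao activated with GDP and aluminum fluoride binding bead-coupled RGS7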
RGS16-Gao single – confirmation of regulators of human RGS16-Galphao interaction; 4% of 1,700 active; AID 1838; response (% of control binding), % at 10 µM; bead-based flow cytometry, RGS16-Galphao binding; actives lie on both sides; shares compounds with RGS16-Gao; in the data active means response below about 74% or above about 130%; inactive means in between;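 further: Galphao activated as the GDP aluminium fluoride complex binding bead-coupled RGS16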
RGS4-Gao single – RGS4-Galphao interaction regulation, single point confirmation | shares compounds with RGS16-Gao | RGS4-Galphao binding, multiplexed bead flow cytometry; actives lie on both sides | binding response (% of control), % at 10 µM | 4% of 1,700 active | AID 1840; in the data active means binding response below about 74% or above about 130%; inactive means in between
RGS19-Gao conf – RGS19-Galphao interaction regulation, single point confirmation; shares compounds with RGS16-Gao; bead-based flow cytometry RGS19-Galphao binding; actives lie on both sides; 5% of 1,700 active; response (percent of control binding), % at 10 µM; AID 1841; in the data active means response below about 50% or above about 160%; inactive means in between
Hits are given with their value; n = inactive; u = inconclusive; x = no result given; + = active, no number; [ ] = dose if it differs, or a comment. Compounds with a hit are over-represented: about 1.2% of the library has one in this group of screens. Unless noted, how the calls were made is not given here.

SMILES	RGS16-Gao	RGS4-Gao reg	Avidin bead fluor	RGS8-Gao	GSH fluor	RGS7-Gao reg	Biotin-avidin	RGS8-Gao confirm	RGS7-Gao single	RGS16-Gao single	RGS4-Gao single	RGS19-Gao conf	others
Cc1ccc2c(c1)NC(=O)C(CC(=O)NCc1cccnc1)O2 (stereo unspecified)	n	154.1[activator]	n	160.9[activator]	n	n	n	n	n	n	n	n
COc1ccccc1NC(=O)CC(NC1CCCCC1)C(=O)O (stereo unspecified)	n	n	n	n	n	n	x	x	x	x	x	x
COC(=O)c1sc(NC(=O)/C=C/c2ccccc2Cl)nc1C	n	n	n	n	n	n	x	x	x	x	x	x
O=C(NCCNC(=O)C1CC2CCC1C2)C1CC2CCC1C2 (stereo unspecified)	n	n	229	n	n	186.2[activator]	n	n	n	n	n	n	RGS-Gao=122.6
Cc1ccc(NC(=O)Nc2cnccn2)cc1Cl	n	n	n	n	n	n	x	x	x	x	x	x
c1ccc2[nH]c(CSc3ncnc4c3oc3ccccc34)nc2c1	n	n	n	n	n	n	x	x	x	x	x	x
Cc1ccc(Nc2nnc(-c3ccccc3N)o2)cc1C	n	n	n	n	x	u	x	x	x	x	x	x
COc1cc2c(cc1OC)C(C(=O)NCc1cccnc1)C(c1cccnc1)N(C)C2=O (stereo unspecified)	n	n	174	n	n	170[activator]	x	x	x	x	x	x	RGS-Gao=119
Cc1nnc(N(C)C(=O)c2ccc3c(c2)OCO3)s1	n	n	n	n	n	n	x	x	x	x	x	x
C#Cc1ccc([C@H]2C=C(C(=O)NCc3ccccc3)O[C@@H](OCC)[C@@H]2CCCO)cc1	n	n	n	n	n	n	x	x	x	x	x	x
Cc1nn(CCC(=O)O)c(C)c1C	n	n	79	n	n	165[activator]	n	n	n	n	n	n	RGS-Gao=103
Cc1cccc2cc(COC(=O)c3ccccn3)c(=O)[nH]c12	-25	n	n	n	n	n	n	n	n	n	n	n	RGS-Gao=69
O=C(O)CCCC(=O)N1CCC(C(O)(c2ccccc2)c2ccccc2)CC1	n	n	n	n	n	n	n	n	n	n	n	n
CC(Sc1nc(-c2ccccc2)nc2c1COC(C)(C)C2)C(=O)N1CCOCC1 (stereo unspecified)	n	n	n	n	n	n	x	x	x	x	x	x
CCCCCCC(=O)c1c(C)[nH]c(C(=O)OCC)c1C	x	n	n	x	n	n	n	n	n	n	n	n
Cc1ccc2nc(N(CCCN(C)C)C(=O)c3ccco3)sc2c1	+[activator]	+[activator]	252	237[activator]	232	+[activator]	n	n	n	n	n	n
COc1ccc(NC2(c3ccccc3)OC(=O)c3ccccc32)cc1 (stereo unspecified)	x	x	x	x	n	x	n	n	n	n	n	n
CCOC(=O)c1ccc(N2C(=O)CC(N3CCN(C/C=C/c4ccccc4)CC3)C2=O)cc1 (stereo unspecified)	n	n	n	153.5[activator]	n	n	n	n	n	n	n	n	RGS-Gao=133.7
COc1ccc(OCCNS(=O)(=O)c2ccccc2)cc1	n	n	n	n	n	n	x	x	x	x	x	x
CCCCc1ccc(NC(=O)C(C)CC)cc1 (stereo unspecified)	n	n	n	n	n	n	x	x	x	x	x	x
O=C1NC(c2ccccc2)=C(c2ccccc2)C1=O	n	n	n	140[activator]	n	n	n	n	n	n	n	n	RGS-Gao=116
CC(=O)c1sc(Nc2nc3cc4c(cc3s2)OCO4)nc1C	n	n	n	n	n	n	x	x	x	x	x	x
COc1ccc(C(=O)NC(=S)NC2CCSC2=O)cc1 (stereo unspecified)	n	n	n	n	n	n	x	x	x	x	x	x
CC1(C)CC(=O)C(Br)=C(O)C1	n	n	n	n	n	u	x	x	x	x	x	x
O=C(Nc1ccccc1)N(CCCN1CCOCC1)Cc1cc2cc3c(cc2[nH]c1=O)OCCO3	n	n	n	n	n	n	x	x	x	x	x	x
SMILES	RGS16-Gao	RGS4-Gao reg	Avidin bead fluor	RGS8-Gao	GSH fluor	RGS7-Gao reg	Biotin-avidin	RGS8-Gao confirm	RGS7-Gao single	RGS16-Gao single	RGS4-Gao single	RGS19-Gao conf	others
COc1ccc(Cc2nc3ccccc3[nH]2)cc1OC	n	n	n	n	n	n	x	x	x	x	x	x
Cc1sc2ncnc(Sc3nnc4sc5ccccc5n34)c2c1C	292[activator]	208[activator]	n	n	n	n	n	n	n	n	n	n
C#CCNC(=O)C1=C[C@H](C2CCCCC2)[C@@H](CCCO)[C@H](OCC)O1	n	n	n	44.5	n	38.0	n	n	n	n	n	n	RGS-Gao=51.7
Cc1ccc2nc(C)c3c(c2c1)SCC3	193.4[activator]	206.8[activator]	102	n	x	u	n	n	n	n	n	n
O=C(/C(C=Nc1cccc(C(F)(F)F)c1)=C(/O)c1ccco1)C(F)(F)F	2.5	n	n	n	n	n	n	n	n	n	n	n	RGS-Gao=87
CCOC(=O)C1CCCN(C(=O)/C=C/c2cc(OC)c(OC)c(OC)c2)C1 (stereo unspecified)	n	n	114	n	n	170[activator]	n	n	n	n	n	n	RGS-Gao=103
COc1ccc(CNC(=O)C2CCCN2)cc1OC (stereo unspecified)	n	n	n	n	n	n	x	x	x	x	x	x
CC1(C)NC(=O)N(CC(=O)Nc2nc(-c3ccc(F)cc3)cs2)C1=O	n	n	195	n	n	216[activator]	n	n	69	n	n	49	RGS-Gao=133
Cc1sc2ncnc(NCc3ccccc3)c2c1C	n	n	n	n	n	n	x	x	x	x	x	x
COc1cccc(Cc2n[nH]c(=S)n2Cc2ccco2)c1	n	n	n	n	x	u	x	x	x	x	x	x
C/C(=N/NC(=O)CNc1ccc(C)cc1)c1ccc(Cl)cc1	x	x	x	x	n	x	n	n	n	n	n	n
CCOC(=O)C(C)Sc1nc2c([nH]c3ccccc32)c(=O)n1C (stereo unspecified)	n	n	n	n	n	n	x	x	x	x	x	x
Cc1ccc([N+](=O)[O-])cc1NC(=O)c1ccoc1C	n	n	n	n	n	n	x	x	x	x	x	x
CCN1CC(CNCc2cn(-c3ccc(OC)cc3)nc2-c2ccccc2Cl)CC1=O (stereo unspecified)	n	48.2	n	56.8	n	38.9	n	n	n	n	n	n
